The values that follow come from PubChem BioAssay (NCI).

Compounds without any hit were thinned out: in the full panel of roughly 83,000, 20% have a hit.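 Cells were grown in 96-well plates and exposed to the test compound at a single concentration for 48 hours; results are reported as percent growth, with values below 10 considered active.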 A number with no mark means an inactive call. The source made the active and inactive calls.

For this assay, the system named is SR leukemia. As to the kind of experiment: NCI-60 one-dose screen, 48 h (100 = growth as untreated, 0 = no growth, -100 = all killed). The conditions noted are these: 10 µM. The procedure: Growth inhibition of the SR human tumor cell line is measured as a screen for anti-cancer activity. Cells are grown in 96 well plates and exposed to the test compound for 48 hours. Compounds are tested at a single concentration, which is 10^-5 M for most compounds. The reported endpoint is percent growth (GI% or GIPRCNT), where numbers from 0 - 100% represent growth inhibition, and numbers from -100% - 0 represent cell death. For example, a value of 40 represents 60% growth inhibition. A value of 0 means no net growth occurred over the course of the experiment. A value of -40 indicates 40% of cells at the beginning of the experiment died by the end of the experiment. A value of -100 means all cells are dead at the end of the experiment.
NCI-60 Human Tumor Cell Lines Screen was performed using the standard one-dose NCI protocol, which is described in more detail at https://dtp.cancer.gov/discovery_development/nci-60/default.htm.
Compounds with GIPRCNT values below 10 were considered active. Activity score was based on GIPRCNT using the following formula: […]
Score is 0 for GIPRCNT values of 100 or above, 50 for GIPRCNT values of 0, and 100 for GIPRCNT values of -100.
Consider `Cc1ccc2sc3c(c2c1)Oc1nc[nH]c(=O)c1C3c1cccc(F)c1` (stereo not given), for which the growth is 96.3%.

On to `C#C[C@]1(O)CC[C@H]2[C@@H]3CC=C4c5sc(Nc6ccc(N(C)C)cc6)nc5CC[C@]4(C)[C@H]3CC[C@@]21C`, for which the growth was 9.05% (active).

In the case of `COc1cccc(O)c1/C=C1\SCc2cc3c(OC)cccc3[o+]c21`, the growth was 98%.

`COc1ccc(-n2c(SCC(=O)NNS(=O)(=O)c3ccccc3)nc3ccc(Cl)cc3c2=O)cc1`: the growth was 78.9%.

As to `Cc1ccc(S(=O)(=O)N2CCN(S(=O)(=O)c3oc(-c4ccccc4)nc3C#N)CC2)cc1`, the growth was 31.4%.

With `Cc1ccc2c(c1)C(=O)/C(=C/c1ccc([N+](=O)[O-])cc1)S2`, the growth is 100%.

For the molecule `CC1[C@H]2[C@H](C[C@H]3[C@@H]4CC=C5c6sc(Nc7cccc(Cl)n7)nc6CC[C@]5(C)[C@H]4CC[C@@]32C)O[C@]12CC[C@@H](C)CO2` (stereo not given in full), the growth is 65.3%.

On to `O=C(CC(=O)Nc1ccc(Oc2ncnc3scc(Nc4n[nH]c(=S)s4)c23)cc1)Nc1ccc(Br)cc1`, for which the growth is 87%.

In the case of `O=C(CN1CCN(c2ncnc3c2cnn3-c2ccccc2)CC1)Nc1ccc(Cl)cc1`, the growth is 36.9%.

Turning to `COC(=O)CNC(=O)COc1c(OC)c(OC)cc2oc(-c3cccc(C(=O)Nc4ccc(Cl)cc4)c3)cc(=O)c12`, the growth was 61.2%.

For the molecule `CCOC(=O)c1ccc(NC(=O)CSC(CC(=O)c2sc(Nc3ccccn3)nc2C)c2ccccc2F)cc1` (stereo not given), the growth is 4.27% (active).

As for `O=C(c1ccccc1)c1ccc2nc(-c3ccccc3Br)[nH]c2c1`, the growth is -22.8% (active).

On to `O=C1NC2C=CC=CC2/C1=C1/SC(=S)N(C2CC(=O)N(c3ccc(Br)cc3)C2=O)C1=O` (stereo not given), for which the growth was 67.9%.

As for `C#C[C@]1(O)CC[C@H]2[C@@H]3CC=C4c5sc(Nc6cc(C)cc(C)n6)nc5CC[C@]4(C)[C@H]3CC[C@@]21C`, the growth was 3.1% (active).

Consider `COc1ccc(OC)c(-n2cc(C#N)c(N)c2C(=O)c2ccc(Cl)cc2Cl)c1`, for which the growth is 13.7%.

Take `Cc1cc(N=C2NC(=O)/C(=C/c3cc(C(C)(C)C)c(O)c(C(C)(C)C)c3)S2)n[nH]1`: the growth is 12.2%.

Turning to `COc1cccc(C(=O)CSc2nc(-c3ccc(OCc4ccccc4)c(OC)c3)c(C#N)c(=O)[nH]2)c1`, the growth was 93.9%.

With `COc1cc(Nc2nc(O)c(/C=C3\C=Nc4ccccc43)s2)cc(OC)c1OC`, the growth was 2.6% (active).

`C#C[C@]1(O)CC[C@H]2[C@@H]3CC=C4c5sc(Nc6ccc(C(F)(F)F)cn6)nc5CC[C@]4(C)[C@H]3CC[C@@]21C`: the growth was 1.07% (active).

Consider `Cn1cc(-c2cc3nc(-c4c[nH]c5ccccc45)cc(N)n3n2)c2cc(Cl)ccc21`, for which the growth is -8.96% (active).

As for `COc1ccc(C2OC[C@@]3(C)C4CC[C@]5(C)C(CC=C6C7CC(C)(C)CC[C@]7(C(=O)O)CC[C@]65C)[C@@]4(C)C[C@@H](O)[C@@H]3O2)cc1` (stereo not given in full), the growth is 54.7%.

As to `COc1cc(C2CC(c3ccc(Oc4ccc(Cl)cc4)cc3)=NN2c2nc(-c3ccc(Cl)cc3)c(C#N)c(N3CCOCC3)n2)cc(OC)c1OC` (stereo not given), the growth was 88.5%.

Take `O=C(c1ccc(F)cc1)C(c1c[nH]c2ccccc12)c1c[nH]c2ccccc12`: the growth was 10.5%.

As for `CCOc1ccc(/C=N/NC(=O)Cn2nc(Cc3ccc(OC)cc3)c3onc(C)c3c2=O)cc1`, the growth was 29.8%.

For `COc1ccc(Cc2nn(CC(=O)N/N=C/c3ccc([N+](=O)[O-])cc3)c(=O)c3c(C)noc23)cc1`, the growth is 93.2%.

In the case of `COc1ccc(C2c3sc4ccc(C)cc4c3Oc3nc[nH]c(=O)c32)cc1` (stereo not given), the growth is 39.4%.

With `COc1ccccc1-n1cc(C#N)c(N)c1C(=O)c1ccc(Cl)cc1Cl`, the growth was 11.5%.

Turning to `Cc1ccc(COc2ccc(NC(=O)Nc3ccc(Cl)c(C(F)(F)F)c3)cc2)cc1`, the growth is 55%.

With `Nc1nnc(-c2c[nH]c3ncc(Br)cc23)c(-c2c[nH]c3ccc(Br)cc23)n1`, the growth is 6.57% (active).

For the molecule `COc1cc(-c2nc3ccc(C)cc3[nH]2)ccc1OCc1nnc(-c2ccccc2Br)o1`, the growth is 59.1%.

With `C#CCOc1cc(N(CC)CC)ccc1C(C(=O)NC(C)(C)C)N(C(=O)C1CCc2cc(F)ccc2O1)c1ccc(F)cc1F` (stereo not given), the growth was 26.6%.

As to `O=C(Nc1ccc(OCc2ccc(F)cc2)cc1)Nc1ccc(Cl)c(C(F)(F)F)c1`, the growth is -7.46% (active).

For the molecule `Cn1cc(-c2nnc(N)nc2-c2c[nH]c3ccccc23)c2cc(Br)cnc21`, the growth was 8.61% (active).

In the case of `COc1cc2oc(-c3cccc(C(=O)Nc4ccc(Cl)cc4)c3)cc(=O)c2c(OCCN)c1OC`, the growth was -48.6% (active).

Consider `Cc1cc(N=C2NC(=O)S/C2=C\c2ccc(F)cc2)n[nH]1`, for which the growth is 8.59% (active).

On to `O=C(Nc1ccc(OCC(=O)c2ccc(Cl)cc2)cc1)Nc1ccc(Cl)c(C(F)(F)F)c1`, for which the growth was 39.5%.

`O=C(CC(=O)Nc1ccc(Oc2ncnc3scc(Nc4n[nH]c(=S)s4)c23)cc1)Nc1ccc(Cl)cc1`: the growth was 62.2%.

Regarding `Cn1cc(-c2nc(N)nnc2-c2c[nH]c3ccccc23)c2cc(Br)cnc21`, the growth is 8.01% (active).

Turning to `COc1cc(C2CC(c3ccccc3)=Nc3c(N)nc(N)nc3N2)ccc1Oc1nc(NCCO)nc(N2CCOCC2)n1` (stereo not given), the growth is 66%.

Turning to `CCn1c(SCC(=O)Nc2ccc(-c3nc4ccccc4[nH]3)cc2)nc2ccccc2c1=O`, the growth was -15.2% (active).
